Some test systems named below: NCI-H23 lung; NCI-H226 lung; NCI-H322M lung; HOP-62 NSCLC; NCI-H460 lung; HOP-92 NSCLC; NCI-H522 lung; A549/ATCC NSCLC; 786-0 renal; COLO 205 colon.
Holding throughout (test): NCI-60 one-dose screen, 48 h (100 = growth as untreated, 0 = no growth, -100 = all killed)
What all share (conditions): 10 µM unless noted

The panel holds about 83,000 compounds, 20% with a hit somewhere; the sample as a whole holds those more often.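 Note: values are percent growth. 100 is the growth of untreated cells, values between 100 and 0 indicate rising inhibition; between -100 and 0 indicates cell death.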 Unmarked numbers belong to inactive results. Calls of active or inactive are those of the source. The calls were made as follows: active = growth percent below 10; inactive = the rest.

`N#Cc1c(-c2ccc(F)cc2)nc(SCc2ccc(F)cc2)nc1N1CCNCC1`: the growth in the experiment with NCI-H23 lung was -61.3% (active); in the experiment with NCI-H226 lung it was 76.9%; in the experiment with NCI-H322M lung it was 36.1%; in the experiment with HOP-62 NSCLC, -65.4% (active); in the experiment on NCI-H460 lung it was -85.1% (active); in the experiment on HOP-92 NSCLC, -64.9% (active). Moreover, the growth was -70.4% (active) in the experiment with NCI-H522 lung, -74.8% (active) in the experiment on A549/ATCC NSCLC, -79.1% (active) in the experiment on 786-0 renal and -68.8% (active) in the experiment on COLO 205 colon.
With `COc1ccc(-c2nnc3c(/C=C/c4ccc(Br)cc4)nc4ccccc4n23)cc1`, the growth was 29.9% with NCI-H23 lung; 96.7% in the experiment on NCI-H226 lung; 96.5% in the experiment on NCI-H322M lung; 104% in the experiment with HOP-62 NSCLC; 67.6% with NCI-H460 lung; 35.6% with HOP-92 NSCLC. In addition, the growth was -79.9% (active) in the experiment on NCI-H522 lung, 75.8% in the experiment on A549/ATCC NSCLC, -41.8% (active) in the experiment on 786-0 renal and -53% (active) in the experiment on COLO 205 colon.
Regarding `CCCCN1C(=O)/C(=C\C(=O)c2cc3ccccc3oc2=O)c2ccccc21`, the growth in the experiment with NCI-H23 lung was 79%; with NCI-H226 lung, 88.5%; in the experiment on NCI-H322M lung, 99.4%; in the experiment with HOP-62 NSCLC, 92.3%; in the experiment with NCI-H460 lung, 86.4%; in the experiment on HOP-92 NSCLC it was 63.7%. Besides, the growth in the experiment with NCI-H522 lung was -19.9% (active); in the experiment on A549/ATCC NSCLC, 106%; with 786-0 renal, 75%; in the experiment on COLO 205 colon, -20.5% (active).
`COc1cc(CNC(=O)C[C@H](C)CCC=C(C)C)ccc1OCc1cn(-c2ccc(Br)cc2)nn1`: the growth is 60.1% in the experiment with NCI-H23 lung; 70.2% with NCI-H226 lung; 99.6% with NCI-H322M lung; 65.1% in the experiment with HOP-62 NSCLC; 74.2% with NCI-H460 lung; 45.9% in the experiment on HOP-92 NSCLC. Further, the growth with NCI-H522 lung was 41.6%; with A549/ATCC NSCLC, 78.6%; in the experiment on 786-0 renal it was 68.7%; with COLO 205 colon, 113%.
As to `COc1ccc(OC)c(Cn2cc(C#N)c(N)c2C(=O)c2ccc(Br)cc2)c1`, the growth in the experiment with NCI-H23 lung is 54.4%; with NCI-H226 lung it was 64.9%; in the experiment with NCI-H322M lung it was 85.8%; with HOP-62 NSCLC, 40.2%; in the experiment with NCI-H460 lung it was 41.8%; in the experiment on HOP-92 NSCLC, 55.7%. The growth in the experiment on NCI-H522 lung is -29% (active); in the experiment on A549/ATCC NSCLC, 46.4%; in the experiment on 786-0 renal, 63.9%; in the experiment on COLO 205 colon, 30.4%.
Regarding `Oc1ccc(Cl)c(Nc2ncnc3c2cnn3CC(Cl)c2ccc(Br)cc2)c1` (stereo not given), the growth in the experiment with NCI-H23 lung is 65.8%; with NCI-H226 lung, 84%; in the experiment with NCI-H322M lung it was 67%; in the experiment with HOP-62 NSCLC, 58.1%; in the experiment with NCI-H460 lung it was 67.1%; in the experiment with HOP-92 NSCLC it was 8.3% (active). In addition, the growth in the experiment on NCI-H522 lung is 52.6%; in the experiment with A549/ATCC NSCLC it was 53.9%; in the experiment on 786-0 renal, 63.9%; with COLO 205 colon, 90.9%.
For `COc1ccc(-c2nc3ccc(-c4nnc(SCc5ccccc5)o4)cc3[nH]2)cc1OC`, the growth is 38.8% in the experiment with NCI-H23 lung; -26.7% (active) with NCI-H226 lung; 46.7% in the experiment with NCI-H322M lung; -29.8% (active) in the experiment on HOP-62 NSCLC; -6.16% (active) with NCI-H460 lung; -3.75% (active) in the experiment on HOP-92 NSCLC. In addition, the growth in the experiment on NCI-H522 lung is 51.9%; in the experiment with A549/ATCC NSCLC, 9.7% (active); in the experiment on 786-0 renal, -33.5% (active); in the experiment with COLO 205 colon it was 74.2%.
For `O=c1c(-c2nc(-c3ccccc3)c(-c3ccccc3)[nH]2)coc2ccc(F)cc12`, the growth with NCI-H23 lung was 60.7%; in the experiment on NCI-H226 lung, 65.1%; in the experiment on NCI-H322M lung, 73.1%; in the experiment with HOP-62 NSCLC, 70.1%; in the experiment with NCI-H460 lung, 19%; with HOP-92 NSCLC, 88.1%. Also, the growth in the experiment with NCI-H522 lung was 71.7%; in the experiment with A549/ATCC NSCLC, 40%; with 786-0 renal it was 87.2%; in the experiment on COLO 205 colon, 53%.
Take `Nc1nn2c(-c3cc4cc(Br)ccc4oc3=O)ccnc2c1N=Nc1ccc(S(N)(=O)=O)cc1`: the growth was 50.6% in the experiment with NCI-H23 lung; 77.6% in the experiment on NCI-H226 lung; 78.3% with NCI-H322M lung; 41.8% with HOP-62 NSCLC; 52% with NCI-H460 lung; 83.2% in the experiment with HOP-92 NSCLC. Also, the growth with NCI-H522 lung was 93.3%; in the experiment on A549/ATCC NSCLC it was 107%; in the experiment with 786-0 renal it was 86.1%; with COLO 205 colon, 96.5%.
Take `O=C(Nc1nc2ccc([N+](=O)[O-])cc2s1)Nc1ccccc1F`: the growth in the experiment with NCI-H23 lung was 6.62% (active); with NCI-H226 lung, 10.9%; with NCI-H322M lung, 8.1% (active); in the experiment on HOP-62 NSCLC, 6.89% (active); in the experiment on NCI-H460 lung, 2.96% (active); with HOP-92 NSCLC, -3.78% (active). Also, the growth in the experiment on NCI-H522 lung is -16.6% (active); with A549/ATCC NSCLC, 12.2%; in the experiment with 786-0 renal, 7.95% (active); with COLO 205 colon, 21.9%.
In the case of `O=C(NNC(=O)c1ccc(OCc2nc3ccc(Cl)cc3[nH]2)cc1)Nc1ccc(Cl)c(Cl)c1`, the growth was 47% in the experiment on NCI-H23 lung; 93% with NCI-H226 lung; 47.6% with NCI-H322M lung; 65.4% in the experiment with HOP-62 NSCLC; 27.5% with NCI-H460 lung; 62.1% in the experiment with HOP-92 NSCLC. The growth was 60.4% in the experiment with NCI-H522 lung, 60.2% in the experiment on A549/ATCC NSCLC, 80.8% with 786-0 renal and 105% with COLO 205 colon.

The values are drawn from PubChem BioAssay (NCI).
